# Assay results: PubChem BioAssay (EPA / NIEHS)
# Inconclusive results are not listed. Active and inactive are the calls of the source. The calls were made as follows, unless noted: active = hit-call score of the fitted dose curve at least 0.9, where 1 is the maximum; inconclusive = response in the unintended direction; inactive = score below 0.9.
# How the values were obtained:
# [1] = TOX21_p53_BLA_p2_viability: Viability Assessment in the Tox21 HCT-116 p53 Agonism Beta-lactamase Assay, Phase 2 (AID 2283591);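 also: compound exposure lasted 16 h at 37 °C; actives lower the ATP signal meaning cytotoxicity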
# Outline: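 HCT116 p53-bla cells, 4000/well, dosed after 5 h plating (217-fold dilution of DMSO stocks) and incubated 16 h at 37C. Viability taken as cellular ATP by CellTiter-Glo luminescence after 30 min RT; signal loss marks cytotoxicity.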
# [2] = molecular target: Cellular tumor antigen p53 (Homo sapiens) (UniProt P04637); assay: TOX21_p53_BLA_p2_ratio: Tox21 HCT-116 p53 Agonism Beta-lactamase Assay, Ratio, Phase 2 (AID 2283592)
# Outline: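 DMSO-normalized, positive-direction endpoint derived from the 460 nm/530 nm FRET ratio in HCT116 p53 beta-lactamase reporter cells exposed 16 h at 37C and loaded with CCF4-AM for 2 h.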
# [3] = molecular target: Cellular tumor antigen p53 (Homo sapiens) (UniProt P04637); assay: TOX21_p53_BLA_p3_ratio: Tox21 HCT-116 p53 Agonism Beta-lactamase Assay, Ratio, Phase 3 (AID 2283596)
# Outline: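 Cells were seeded at 4000/well, rested 5 h at 37C, then dosed with DMSO compound solutions (217-fold dilution) for 16 h. CCF4-AM substrate was loaded for 2 h at room temperature, and the 460/530 nm emission ratio was fitted for gain of signal versus DMSO.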
# [4] = TOX21_p53_BLA_p5_viability: Viability Assessment in the Tox21 HCT-116 p53 Agonism Beta-lactamase Assay, Phase 5 (AID 2283600)
# Outline: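 Here cell health was gauged by ATP levels in wells holding 4000 cells, each treated 16 h with DMSO-delivered compounds at 217-fold dilution; reduced luminescence marked toxicity.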
# [5] = molecular target: Cellular tumor antigen p53 (Homo sapiens) (UniProt P04637); assay: TOX21_p53_BLA_p4_ratio: Tox21 HCT-116 p53 Agonism Beta-lactamase Assay, Ratio, Phase 4 (AID 2283601)
# Outline: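 HCT-116 p53 beta-lactamase reporter cells (4000/well) preincubated 5 h, then compound (217-fold dilution of DMSO stock) for 16 h at 37C. CCF4-AM substrate added 2 h at room temperature; 460/530 nm emission ratio fitted upward versus DMSO.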
# [6] = molecular target: Cellular tumor antigen p53 (Homo sapiens) (UniProt P04637); assay: TOX21_p53_BLA_p5_ratio: Tox21 HCT-116 p53 Agonism Beta-lactamase Assay, Ratio, Phase 5 (AID 2283599)
# Outline: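 HCT-116 p53-bla cells (4000/well) plated 5 h, dosed with compound (217-fold DMSO dilution) for 16 h at 37 C; CCF4-AM substrate 2 h at room temperature. Activity is the 460/530 nm emission ratio (405 nm excitation), fitted in gain-of-signal direction versus DMSO.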
# PGR (gene 5241) [7] = molecular target: PGR (gene 5241) (UniProt P06401); assay: TOX21_PR_BLA_Followup_Agonist_ratio: Tox21 HEK293 Progesterone Receptor (PR) Agonism Beta-lactamase Follow-Up Assay, Ratio (AID 2283933)
# Outline: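 Cells were seeded and held 6 hr before compound addition, exposed for 16 hr at 37C, then given FRET substrate for 2 hr at room temperature. Agonism was scored from the blue/green substrate cleavage ratio against DMSO controls.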
# PGR (gene 5241) [8] = molecular target: PGR (gene 5241) (UniProt P06401); assay: TOX21_PR_BLA_Followup_Antagonist_ratio: Tox21 HEK293 Progesterone Receptor (PR) Antagonism Beta-lactamase Follow-Up Assay, Ratio (AID 2283934);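 also: PR-UAS-bla HEK293T cells stimulated with 1 nM R5020 agonist for 16 hr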
# Outline: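 Cells are plated, rested 6 hr, then dosed with test compound in DMSO and challenged with 1 nM promegestone. After 16 hr incubation, substrate loading for 2 h at room temperature precedes fluorescence reading; viability is measured in the same wells.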
# [9] = TOX21_PR_BLA_Followup_Agonist_viability: Viability Assessment in the Tox21 HEK293 Progesterone Receptor (PR) Agonism Beta-lactamase Follow-Up Assay (AID 2283935);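 also: signal loss means lower viability so actives are cytotoxic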
# Outline: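 Cells were plated in medium with 2% charcoal-stripped FBS and rested 6 hr. Compounds in DMSO were then added for 16 hr at 37C, followed by the FRET substrate step and CellTiter-Glo luminescence after 30 min.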
# [10] = TOX21_PR_BLA_Followup_Antagonist_viability: Viability Assessment in the Tox21 HEK293 Progesterone Receptor (PR) Antagonism Beta-lactamase Follow-Up Assay (AID 2283936);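 also: cells exposed to compound with R5020 agonist for 16 h; hits lower the luminescence signal meaning cytotoxicity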
# Outline: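 PR-UAS-bla HEK293T cells in medium with 2% charcoal-stripped FBS were treated with compounds plus R5020 for 16 hr at 37C. After the beta-lactamase read, CellTiter-Glo was added to the same wells and luminescence read after 30 min at room temperature.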
# PGR (gene 5241) [11] = molecular target: PGR (gene 5241) (UniProt P06401); assay: TOX21_PR_LUC_Followup_Agonist: Tox21 HEK293 Progesterone Receptor (PR) Agonism Luciferase Follow-Up Assay (AID 2283937; active = hit-call score of the fitted dose curve at least 0.9, where 1 is the maximum; inactive = score below 0.9)
# Outline: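 Seed HEK293-PR-A-luc cells, wait 5 h, add compounds in DMSO, incubate 16 h at 37C, add ONE-Glo, read luminescence after 30 min. Activity is increase over DMSO controls; run with a viability counter-screen.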
# PGR (gene 5241) [12] = molecular target: PGR (gene 5241) (UniProt P06401); assay: TOX21_PR_LUC_Followup_Antagonist: Tox21 HEK293 Progesterone Receptor (PR) Antagonism Luciferase Follow-Up Assay (AID 2283938);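 also: curve fitted upward as signal gain over DMSO baseline despite antagonist label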
# Outline: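 Luciferase reporter in HEK293-PR-A-luc cells: 16 h compound treatment at 37C, ONE-Glo luminescence detection, DMSO as negative control and baseline.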
# [13] = TOX21_PR_LUC_Followup_Antagonist_viability: Viability Assessment in the Tox21 HEK293 Progesterone Receptor (PR) Antagonism Luciferase Follow-Up Assay (AID 2283940)
# Outline: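 HEK293-PR-A-luc, 3,000 cells/well; 5 h at 37C/0% CO2; compound pin transfer; 16 h incubation; CellTiter-Glo ATP luminescence, signal loss = cytotoxicity.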
# [14] = TOX21_PR_LUC_Followup_Agonist_viability: Viability Assessment in the Tox21 HEK293 Progesterone Receptor (PR) Agonism Luciferase Follow-Up Assay (AID 2283941);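 also: loss of signal means cytotoxicity so actives lower viability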
# Outline: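 Multiplexed viability endpoint of the PR agonist luciferase follow-up: HEK293-PR-A-luc cells treated 16 h at 37C, with viability scored as decrease in CellTiter-Glo ATP signal.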
# Chain of Cellular tumor antigen p53 (Homo sapiens) (P04637 whole entry, looked up): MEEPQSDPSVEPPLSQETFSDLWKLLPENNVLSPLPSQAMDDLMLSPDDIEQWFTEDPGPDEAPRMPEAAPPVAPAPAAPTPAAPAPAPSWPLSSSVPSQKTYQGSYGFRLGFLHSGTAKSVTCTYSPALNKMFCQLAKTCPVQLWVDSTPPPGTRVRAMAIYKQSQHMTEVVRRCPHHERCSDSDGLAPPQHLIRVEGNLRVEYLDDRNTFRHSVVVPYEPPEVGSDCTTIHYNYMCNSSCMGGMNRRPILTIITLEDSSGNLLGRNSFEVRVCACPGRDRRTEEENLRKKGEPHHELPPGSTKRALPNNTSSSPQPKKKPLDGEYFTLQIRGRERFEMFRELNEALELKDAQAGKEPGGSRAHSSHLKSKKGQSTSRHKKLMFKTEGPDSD
# Chain of PGR (gene 5241) (P06401 whole entry, looked up): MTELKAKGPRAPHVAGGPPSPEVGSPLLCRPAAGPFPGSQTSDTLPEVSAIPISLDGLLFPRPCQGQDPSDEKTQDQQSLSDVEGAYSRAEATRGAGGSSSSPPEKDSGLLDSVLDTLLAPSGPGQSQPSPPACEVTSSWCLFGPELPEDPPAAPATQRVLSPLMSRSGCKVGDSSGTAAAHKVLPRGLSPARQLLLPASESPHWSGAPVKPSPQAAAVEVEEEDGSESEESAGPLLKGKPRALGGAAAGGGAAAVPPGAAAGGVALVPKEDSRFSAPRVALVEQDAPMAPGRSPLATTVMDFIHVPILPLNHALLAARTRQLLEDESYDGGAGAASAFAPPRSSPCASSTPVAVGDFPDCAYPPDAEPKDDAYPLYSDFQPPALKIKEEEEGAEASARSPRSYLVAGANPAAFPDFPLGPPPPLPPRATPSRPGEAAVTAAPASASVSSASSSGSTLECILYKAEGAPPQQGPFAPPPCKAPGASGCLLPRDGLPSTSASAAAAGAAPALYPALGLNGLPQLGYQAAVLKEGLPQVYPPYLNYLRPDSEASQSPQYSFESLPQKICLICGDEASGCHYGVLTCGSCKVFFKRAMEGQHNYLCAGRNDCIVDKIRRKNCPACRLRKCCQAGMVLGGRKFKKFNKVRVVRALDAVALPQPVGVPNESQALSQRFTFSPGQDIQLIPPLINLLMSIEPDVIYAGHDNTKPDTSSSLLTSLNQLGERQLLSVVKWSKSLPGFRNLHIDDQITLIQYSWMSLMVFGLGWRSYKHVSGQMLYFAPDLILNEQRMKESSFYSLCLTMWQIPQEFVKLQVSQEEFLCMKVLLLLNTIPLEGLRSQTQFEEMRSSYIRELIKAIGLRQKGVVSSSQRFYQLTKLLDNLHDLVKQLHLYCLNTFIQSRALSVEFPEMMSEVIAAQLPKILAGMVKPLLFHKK
compound,measurement,setting,value
NS(=O)(=O)c1ccccc1OC(F)(F)F,outcome,[1],inactive
same,outcome,[2],inactive
same,outcome,[3],inactive
same,outcome,[4],inactive
same,outcome,[5],inactive
CN(C)c1ccc(CCO)cc1,outcome,[1],inactive
same,outcome,[2],inactive
same,outcome,[3],inactive
same,outcome,[6],inactive
same,outcome,[5],inactive
CCN(CC)CCOC(=O)c1ccc(N)cc1Cl,outcome,[1],inactive
same,outcome,[2],inactive
same,outcome,[3],inactive
same,outcome,[6],inactive
same,outcome,[5],inactive
COc1cccc(OC)c1C(=O)N[C@@H]1C(=O)N2[C@@H]1SC(C)(C)[C@@H]2C(=O)O,outcome,[1],inactive
same,outcome,[2],inactive
same,outcome,[3],inactive
same,outcome,[4],inactive
same,outcome,[5],inactive
Cc1ccccc1OCC(O)CO (stereo unspecified),outcome,[1],inactive
same,outcome,[2],inactive
same,outcome,[3],inactive
same,outcome,[4],inactive
O=C(NCC(O)CO)c1c(I)c(C(=O)NCC(O)CO)c(I)c(N(CCO)C(=O)CO)c1I (stereo unspecified),outcome,[1],inactive
same,outcome,[2],inactive
same,outcome,[3],inactive
same,outcome,[4],inactive
CC(C)CCCC(C)CCCC(C)CCCCC(C)CCCC(C)CCCC(C)C (stereo unspecified),outcome,[1],inactive
same,outcome,[2],inactive
same,outcome,[3],inactive
same,outcome,[4],inactive
same,outcome,[5],inactive
CCn1c2ccccc2c2cc([N+](=O)[O-])ccc21,outcome,[1],inactive
same,outcome,[2],inactive
same,outcome,[3],inactive
same,outcome,[6],inactive
same,outcome,[5],inactive
same,outcome,PGR (gene 5241) [7],inactive
same,AC50,PGR (gene 5241) [8],6.29 µM (active)
same,outcome,[9],inactive
same,outcome,[10],inactive
same,outcome,PGR (gene 5241) [11],inactive
same,AC50,PGR (gene 5241) [12],8.06 µM (active)
same,outcome,[13],inactive
same,outcome,[14],inactive
O=C(Cl)c1ccccc1[N+](=O)[O-],outcome,[1],inactive
same,outcome,[2],inactive
same,outcome,[3],inactive
same,outcome,[4],inactive
CN1CCC(=C2c3ccccc3C=Cc3ccccc32)CC1,AC50,[1],39.3 µM (active)
same,AC50,[2],43.2 µM (active)
same,outcome,[3],inactive
same,outcome,[5],inactive
Cc1cc(C)cc(OCC2CNC(=O)O2)c1 (stereo unspecified),outcome,[1],inactive
same,outcome,[2],inactive
same,outcome,[3],inactive
same,outcome,[5],inactive
Cc1cc2c(OCC(CNC(C)(C)C)OC(=O)c3ccccc3)cccc2[nH]1 (stereo unspecified),outcome,[1],inactive
same,outcome,[2],inactive
same,outcome,[3],inactive
same,outcome,[4],inactive
CC(C)NC[C@@H](O)COc1ccc(CC(N)=O)cc1,outcome,[1],inactive
same,outcome,[2],inactive
same,outcome,[3],inactive
same,outcome,[5],inactive
C[C@]12C=CC(=O)C=C1CC[C@@H]1[C@@H]2[C@@H](O)C[C@@]2(C)[C@H]1CC[C@]2(O)C(=O)COC(=O)CCC(=O)O,outcome,[1],inactive
same,outcome,[2],inactive
same,outcome,[3],inactive
same,outcome,[6],inactive
same,outcome,[5],inactive
CC[C@@H](C(=O)[C@@H](C)[C@@H](O)[C@H](C)[C@@H]1O[C@@H]([C@@H](CC)C(=O)O)CC[C@@H]1C)[C@H]1O[C@]2(C=C[C@@H](O)[C@]3(CC[C@@](C)([C@H]4CC[C@](O)(CC)[C@H](C)O4)O3)O2)[C@H](C)C[C@@H]1C,outcome,[1],inactive
same,outcome,[2],inactive
same,outcome,[3],inactive
same,outcome,[6],inactive
same,outcome,[5],inactive
